Potency and PLD induction data for seven compounds are collected here from PubChem BioAssay (Tox21).

Structures are written as SMILES. Values without a mark were called inactive. Records with an inconclusive call do not appear. Calls of active or inactive are those of the source. Unless noted, the call rests on the fitted dose curve; in most records, active means well fitted curve in the direction sought with a large enough effect in the repeat runs; inconclusive means weak or mixed curves; inactive means no such curve, though single readings can be large; an effect the other way counts as inactive or inconclusive.

Assay [1] is described as follows: A CellTox Green Cytotoxicity Assay to monitor cytotoxicity in HEK293 cells - 32 hour (AID 1224881). Further: nearly all actives have a fitted effect of over 40% in size. Further: potency means the concentration at half of the fitted maximal effect. The method in brief:
(§1)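 Real-time, in one plate: 600 HEK293 cells/well with dead-cell DNA dye, pinned compound after 5 h, 37 C incubation over 40 h; viable cells give no appreciable fluorescence.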

Assay [2] in a line: A CellTox Green Cytotoxicity Assay to monitor cytotoxicity in HepG2 cells - 0 hour (AID 1224882). Further: on the % scale 0 is the no-effect control and ±100 the full control effect; nearly all actives have a fitted effect of over 35% in size. The gist of the method:
(§2)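 Cytotoxicity was tracked as dead-cell DNA fluorescence in HepG2 cells treated with test compounds at 37 C; each time-point value comes from one kinetic series spanning 0, 8, 16, 24, 32 and 40 h.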

Assay [3] can be described thus: A CellTox Green Cytotoxicity Assay to monitor cytotoxicity in HepG2 cells - 32 hour (AID 1224883). Further: nearly all actives have a fitted effect of over 50% in size. Further: potency means the concentration at half of the fitted maximal effect. The method in brief: as §2
Assay [4] in a line: A CellTox Green Cytotoxicity Assay to monitor cytotoxicity in HEK293 cells - 8 hour (AID 1224884). Further: nearly all actives have a fitted effect of over 35% in size. Further: potency means the concentration at half of the fitted maximal effect. The gist of the method:
as §1

Assay [5] is described as follows: qHTS RealTime-Glo MT Cell Viability Assay in HepG2 cells - 16 hour (AID 1224885). Further: nearly all actives have a fitted effect of over 50% in size. Further: potency means the concentration at half of the fitted maximal effect. The gist of the method:
(§3)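 Viability was tracked continuously by NanoLuc luminescence from prosubstrate reduced by living HepG2 cells, at successive time points over 40 h of compound exposure. Cells with reagent were preincubated 5 h at 37 °C before compound addition.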

A short description of assay [6]: qHTS RealTime-Glo MT Cell Viability Assay in HEK293 cells - 24 hour (AID 1224886). Further: nearly all actives have a fitted effect of over 50% in size. Further: potency means the concentration at half of the fitted maximal effect. The gist of the method: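 Viability tracked continuously by luminescence as live cells reduce a prosubstrate for NanoLuc; HEK293 cells preincubated 5 h, compound-treated at 37 C, and read at 0, 8, 16, 24, 32 and 40 h.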
Assay [7] is described as follows: qHTS RealTime-Glo MT Cell Viability Assay in HEK293 cells - 8 hour (AID 1224887). Further: nearly all actives have a fitted effect of over 50% in size. Further: potency means the concentration at half of the fitted maximal effect. The method in brief:
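Kinetic, non-lysing viability readout. Seed HEK293 (600/well) with reagent, incubate 5 h at 37 C/5% CO2, pin 23 nL compound in DMSO, incubate at 37 C, read luminescence at 0, 8, 16, 24, 32, 40 h.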

Assay [8] is described as follows: A CellTox Green Cytotoxicity Assay to monitor cytotoxicity in HEK293 cells - 16 hour (AID 1224888). Further: nearly all actives have a fitted effect of over 35% in size. Further: potency means the concentration at half of the fitted maximal effect. The gist of the method:
as §1

A short description of assay [9]: A CellTox Green Cytotoxicity Assay to monitor cytotoxicity in HepG2 cells - 8 hour (AID 1224890). Further: nearly all actives have a fitted effect of over 45% in size. Further: potency means the concentration at half of the fitted maximal effect. The method in brief:
as §2

Assay [10] in a line: qHTS assay to identify small molecule antagonists of the estrogen receptor alpha (ER-alpha) signaling pathway using the BG1 cell line in the presence of 0.1 nM 17-beta-estradiol - cell viability counter screen (AID 1259241). Further: nearly all actives have a fitted effect of over 40% in size. Further: potency means the concentration at half of the fitted maximal effect. The gist of the method:
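Following 5 days in phenol red-free medium with charcoal-stripped serum, VM7Luc4E2 cells received test compounds alongside 0.1 nM 17beta-estradiol (final) at 37C for 22 hr. Live cells were then quantified via protease-substrate fluorescence.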

Assay [11] in a line: qHTS assay to identify small molecule antagonists of the androgen receptor (AR) signaling pathway using the MDA cell line in the presence of 0.5 nM R1881 - cell viability counter screen (AID 1259242). Further: nearly all actives have a fitted effect of over 45% in size. Further: potency means the concentration at half of the fitted maximal effect. The method in brief: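 Cells seeded at 3,000/well and allowed 5 hr at 37C, 0% CO2 before compound transfer and R1881 (0.5 nM final) addition; 16 hr later, live-cell protease fluorescence indicated cytotoxicity.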

Assay [12] has as its target Androgen receptor (Homo sapiens) (UniProt P10275). Kind of assay: qHTS assay to identify small molecule antagonists of the androgen receptor (AR) signaling pathway using the MDA cell line in the presence of 0.5 nM R1881 (AID 1259243). The gist of the method:
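Luminescence from an AR/GR-responsive MMTV-luciferase construct in MDA-kb2 breast carcinoma cells, read 30 min after ONE-Glo, following 16 hr co-treatment with compounds and 0.5 nM R1881.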

Assay [13] concerns the target Estrogen receptor (Homo sapiens) (UniProt P03372). Nature of the assay: qHTS assay to identify small molecule antagonists of the estrogen receptor alpha (ER-alpha) signaling pathway using the BG1 cell line in the presence of 0.1 nM 17-beta-estradiol (AID 1259244). The method in brief: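 Luciferase signal from VM7Luc4E2 ERE-reporter cells, co-dosed with test compound and 0.1 nM final 17beta-estradiol for 22 h, read with ONE-Glo.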

The nature of assay [14]: qHTS assay to identify small molecule HDAC inhibitors (AID 1259364). Further: potency means the concentration at half of the fitted maximal effect.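 Further: wild-type HCT-116 cells with endogenous class I/II HDAC activity; nearly all actives have a fitted effect of over 45% in size.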 The method in brief:
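HCT-116 wt cells, 1,500/well, overnight attach. Compounds (DMSO) 2 h, 37 °C. HDAC-Glo I/II, 30 min RT. Luminescence.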

Assay [15] in a line: qHTS assay to identify small molecule HDAC inhibitors - cell viability counter screen (AID 1259365). Further: nearly all actives have a fitted effect of over 50% in size. Further: potency means the concentration at half of the fitted maximal effect. The gist of the method: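 HCT-116 wild-type, overnight attachment; 2hr drug exposure, 37C; CellTiter-Glo luminescent ATP readout after 30min RT.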
Assay [16] in a line: qHTS assay to identify small molecule agonists of the sonic hedgehog signaling (Shh) pathway - cell viability counter screen (AID 1259366). Further: nearly all actives have a fitted effect of over 50% in size. Further: potency means the concentration at half of the fitted maximal effect. The gist of the method:
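Compounds in DMSO were pin-transferred onto 3T3 Gli1-Luc cells that had settled 4hr; plates then stood 24hr at 37C and 5% CO2. One hour before the end, CellTiter-Fluor was added and fluorescence recorded.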

Assay [17] can be described thus: qHTS assay to identify small molecule antagonists of the sonic hedgehog signaling (Shh) pathway - cell viability counter screen (AID 1259367). Further: nearly all actives have a fitted effect of over 55% in size. Further: potency means the concentration at half of the fitted maximal effect. The gist of the method:
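Tox21 library chemicals were tested on a Gli1-Luc NIH/3T3 clone (2,000 cells/well) stimulated by conditioned medium; viability was quantified as fluorescence from CellTiter-Fluor reagent added at 23 hr.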

A short description of assay [18]: qHTS assay to identify small molecule agonists of the sonic hedgehog signaling (Shh) pathway (AID 1259368; calls by dose curve;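 further: NIH/3T3-derived 3T3Gli1-Luc cells carrying a stable Gli1-driven firefly luciferase reporter; series mostly up to about 92 µM; on the % scale 0 is the no-effect control and ±100 the full control effect; nearly all actives have a fitted effect of over 15% in size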). The gist of the method:
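Following a 24 hr incubation with DMSO-dissolved compounds at 37 C, 5% CO2, Gli1-Luc NIH/3T3-derived cells received luciferase reagent for 30 min at room temperature prior to luminescence measurement.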

Assay [19] can be described thus: qHTS RealTime-Glo MT Cell Viability Assay in HepG2 cells - 0 hour (AID 1224889). The gist of the method:
as §3

Assay [20] can be described thus: qHTS assay to identify small molecule phospholipidosis (PLD) inducers (AID 1259344; active means well fitted curve in the direction sought with a large enough effect; an effect the other way counts as inactive or inconclusive; further: on the % scale 0 is the no-effect control and ±100 the full control effect). The method in brief: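 Image-based: LipidTOX Red pit count/intensity per well and per cell; HepG2, 24 h compound at 37 C, PFA fixation, Hoechst counterstain.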

Sequence of Estrogen receptor (Homo sapiens) (P03372 whole entry, looked up): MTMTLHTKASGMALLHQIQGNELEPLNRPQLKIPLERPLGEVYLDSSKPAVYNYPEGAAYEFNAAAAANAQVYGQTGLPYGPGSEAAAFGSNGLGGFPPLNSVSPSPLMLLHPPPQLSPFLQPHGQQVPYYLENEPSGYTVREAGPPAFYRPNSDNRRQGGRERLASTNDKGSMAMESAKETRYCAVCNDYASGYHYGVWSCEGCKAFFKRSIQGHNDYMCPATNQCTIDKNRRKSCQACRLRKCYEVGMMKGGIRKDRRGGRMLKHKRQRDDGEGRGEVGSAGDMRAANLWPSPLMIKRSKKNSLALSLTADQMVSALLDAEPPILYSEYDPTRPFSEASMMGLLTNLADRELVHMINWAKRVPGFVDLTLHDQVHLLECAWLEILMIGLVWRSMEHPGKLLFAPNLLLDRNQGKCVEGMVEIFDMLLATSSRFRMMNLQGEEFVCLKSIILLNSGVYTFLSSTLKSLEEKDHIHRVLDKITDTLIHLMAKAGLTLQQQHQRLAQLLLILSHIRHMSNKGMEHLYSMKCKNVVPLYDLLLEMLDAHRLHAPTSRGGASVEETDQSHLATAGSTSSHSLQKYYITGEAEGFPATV
Sequence of Androgen receptor (Homo sapiens) (P10275 whole entry, looked up): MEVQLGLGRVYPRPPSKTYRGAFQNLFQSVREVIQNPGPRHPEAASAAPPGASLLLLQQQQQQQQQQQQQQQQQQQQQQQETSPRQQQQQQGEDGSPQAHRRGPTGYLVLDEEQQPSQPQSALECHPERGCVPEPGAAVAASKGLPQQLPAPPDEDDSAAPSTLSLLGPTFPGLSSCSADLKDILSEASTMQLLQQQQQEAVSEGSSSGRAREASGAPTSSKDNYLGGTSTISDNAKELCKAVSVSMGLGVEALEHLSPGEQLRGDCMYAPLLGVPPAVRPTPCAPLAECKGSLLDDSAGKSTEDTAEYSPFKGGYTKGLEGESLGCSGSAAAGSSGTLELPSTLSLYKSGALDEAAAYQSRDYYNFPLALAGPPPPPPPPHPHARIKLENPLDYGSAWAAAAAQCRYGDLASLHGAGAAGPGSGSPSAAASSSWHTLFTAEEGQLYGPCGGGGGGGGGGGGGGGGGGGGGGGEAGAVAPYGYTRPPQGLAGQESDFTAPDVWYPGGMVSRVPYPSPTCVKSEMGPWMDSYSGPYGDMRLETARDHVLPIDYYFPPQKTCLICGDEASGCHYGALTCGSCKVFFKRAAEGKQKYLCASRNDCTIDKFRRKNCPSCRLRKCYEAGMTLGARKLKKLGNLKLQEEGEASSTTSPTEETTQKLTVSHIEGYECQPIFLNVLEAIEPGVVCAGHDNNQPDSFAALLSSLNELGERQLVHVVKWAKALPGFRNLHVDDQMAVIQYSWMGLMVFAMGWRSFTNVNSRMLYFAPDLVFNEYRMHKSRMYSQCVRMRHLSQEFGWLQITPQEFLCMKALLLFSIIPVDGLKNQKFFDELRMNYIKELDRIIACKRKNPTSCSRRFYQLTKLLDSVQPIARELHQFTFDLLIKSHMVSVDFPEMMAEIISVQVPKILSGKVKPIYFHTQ

Regarding `[Cl][Hg][c]1ccccc1`, the Potency in [1] is 2.19 µM (active); in [3] it was 2.45 µM (active); in assay [5], 2.75 µM (active); in assay [6] it was 1.23 µM (active); in assay [7], 1.95 µM (active); in assay [9], 3.09 µM (active). Also, the Potency in assay [10] was 9.69 µM (active); in [11], 8.63 µM (active); in [12], 2.43 µM (active); in assay [13], 6.11 µM (active); in [14], 30.6 µM (active); in assay [15], 13.7 µM (active). Further, the Potency in assay [16] was 0.545 µM (active); in assay [17], 0.864 µM (active). Besides, the Potency result in assay [2], in assay [4], in assay [8] and in [18] was “inactive” each time.
As to `CN`, the Potency result in assay [1], in assay [2], in assay [3], in assay [4], in assay [5] and in [6] was “inactive” in each case. The Potency entry in assay [7], in assay [8], in [19], in assay [9], in assay [10] and in [11] was “inactive” in each case. The Potency entry in assay [14], in assay [15], in assay [16], in assay [17] and in [18] was “inactive” each time.
As to `CCCN`, the Potency entry in assay [1], in [2], in assay [3], in [4], in assay [5] and in assay [6] was “inactive” throughout. Further, the Potency entry in [7], in [8], in assay [19], in assay [9], in [10] and in [11] was “inactive” each time. In addition, the Potency result in [14], in [16], in assay [17] and in [18] was “inactive” each time.
Turning to `Clc1cc(Cl)c(-c2cc(Cl)c(Cl)cc2Cl)cc1Cl`, the Potency entry in assay [1], in assay [2], in [3], in [4], in assay [5] and in assay [6] was “inactive” throughout. The Potency result in assay [7], in assay [8], in assay [19], in [9], in assay [10] and in [11] was “inactive” each time. Besides, the Potency entry in assay [14], in assay [15], in assay [16], in assay [17] and in [18] was “inactive” throughout.
Regarding `CCN(CC)Cc1nccn1-c1ccc([N+](=O)[O-])cc1C(=O)c1ccccc1Cl`, the Potency entry in [1], in assay [2], in assay [3], in assay [4], in assay [5] and in assay [6] was “inactive” throughout. Moreover, the Potency entry in [7], in assay [8], in assay [19], in assay [9], in assay [10] and in assay [11] was “inactive” each time. The Potency entry in assay [14], in assay [15] and in [18] was “inactive” throughout. In [20], the PLD induction was 0.825% [at 7.66 µM].
As for `[F][Sn]([c]1ccccc1)([c]1ccccc1)[c]1ccccc1`, the Potency in assay [1] was 1.74 µM (active); in assay [3] it was 1.95 µM (active); in assay [4], 5.49 µM (active); in assay [5], 0.871 µM (active); in assay [6], 0.49 µM (active); in assay [7], 1.74 µM (active). Moreover, the Potency in assay [8] is 6.16 µM (active); in assay [9] it was 2.45 µM (active); in assay [10], 24.3 µM (active); in [11], 2.17 µM (active); in assay [13] it was 2.73 µM (active); in assay [16], 0.0969 µM (active). The Potency in assay [17] is 0.154 µM (active). Moreover, the Potency entry in assay [2], in [19], in assay [15] and in assay [18] was “inactive” each time.
Regarding `COCCC#N`, the Potency entry in assay [1], in assay [2], in assay [3], in [4], in assay [5] and in assay [6] was “inactive” each time. Moreover, the Potency entry in [7], in assay [8], in assay [19], in assay [9], in assay [10] and in [11] was “inactive” in each case. Besides, the Potency result in [14], in [15], in assay [17] and in assay [18] was “inactive” in each case.
